From PubChem BioAssay (EPA / NIEHS)
Inconclusive results are not listed. The source made the active and inactive calls. Rule for the calls, unless noted: active = hit-call score of the fitted dose curve at least 0.9, where 1 is the maximum; inactive = score below 0.9.

Legend:
[1] = ATG_NFI_CIS: Attagene CIS-FACTORIAL HepG2 Assay for human Nuclear Factor I (NFI) (AID 2282989); settings: HepG2 cis-regulatory reporter, NFI response element transcription; actives raise or lower the signal
Outline: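 Transfected HepG2 liver cells, exposed 24 h, supplied total RNA for oligo(dT) reverse transcription and reporter-specific PCR. Labelled, HpaI-cut fragments were sized by capillary electrophoresis; DMSO set the baseline for bidirectional fitting.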

[2] = target: Myc proto-oncogene protein (Homo sapiens) (UniProt P01106); experiment: ATG_Myc_CIS: Attagene CIS-FACTORIAL HepG2 Assay for human Myelocytomatosis (Myc) Proto-Oncogene Transcription Factor (AID 2282990); settings: HepG2, Attagene cis-reporter transcription factor activity; actives raise or lower the signal
Sequence of Myc proto-oncogene protein (Homo sapiens) (P01106 whole entry, looked up): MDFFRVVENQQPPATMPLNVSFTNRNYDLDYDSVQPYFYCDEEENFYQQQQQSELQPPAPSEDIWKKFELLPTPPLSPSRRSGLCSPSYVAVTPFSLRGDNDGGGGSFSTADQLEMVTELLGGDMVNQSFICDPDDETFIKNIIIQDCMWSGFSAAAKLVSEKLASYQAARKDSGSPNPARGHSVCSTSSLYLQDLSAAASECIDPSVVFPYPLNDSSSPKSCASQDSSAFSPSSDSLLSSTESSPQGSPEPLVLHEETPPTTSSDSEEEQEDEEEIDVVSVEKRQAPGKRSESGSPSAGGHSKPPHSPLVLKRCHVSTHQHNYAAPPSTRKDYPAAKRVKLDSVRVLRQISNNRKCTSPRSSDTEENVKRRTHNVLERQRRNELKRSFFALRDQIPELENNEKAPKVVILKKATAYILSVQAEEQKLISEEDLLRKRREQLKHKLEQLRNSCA
Outline: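 DMSO-normalised, bidirectionally fitted reporter mRNA signal. HepG2 cells transfected with cis reporter constructs, treated 24 h; transcripts detected by RT-PCR, 6-FAM primer extension and CE.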

[3] = ATG_NF_kB_CIS: Attagene CIS-FACTORIAL HepG2 Assay for human Nuclear Factor Kappa B (NF-kB) (AID 2282991); settings: HepG2 Attagene cis-factorial NF-kB reporter mRNA; actives raise or lower the signal
Outline: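 HepG2 cells transfected with cis-promoter-driven reporter units, so endogenous transcription factor activity is measured. Reporter mRNA quantified 24 h after dosing by RT-PCR and capillary electrophoresis, with bidirectional fitting against DMSO.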

[4] = ATG_NRF2_ARE_CIS: Attagene CIS-FACTORIAL HepG2 Assay for human Nuclear Factor Erythroid 2 Related Factor 2 (NFR2) response to Antioxidant Response Elements (ARE) (AID 2282992); settings: HepG2 Attagene ARE/NRF2 reporter, transcription factor activity; actives raise or lower the signal;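 for AC50: reporter mRNA level measured by RT-PCR and capillary electrophoresis fluorescence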
Outline: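 Multiplexed reporter mRNA profiling in HepG2 after a 24 h chemical exposure. Curves fitted in both directions relative to DMSO negative control.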

[5] = ATG_Oct_MLP_CIS: Attagene CIS-FACTORIAL HepG2 Assay for human Octamer-Binding Transcription Factor (Oct) (AID 2282993); settings: HepG2 Attagene cis-factorial Oct reporter, mRNA; actives raise or lower the signal
Outline: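 Using HepG2 cells bearing transfected cis-reporter constructs, mRNA induction was read after 24 h by fluorescent RT-PCR and capillary electrophoresis, with DMSO defining baseline for gain- or loss-of-signal fits.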

[6] = target: Cellular tumor antigen p53 (Homo sapiens) (UniProt P04637); experiment: ATG_p53_CIS: Attagene CIS-FACTORIAL HepG2 Assay for human p53 Transcription Factor (AID 2282994); settings: HepG2 p53 cis-element reporter, Attagene mRNA; actives raise or lower the signal
Sequence of Cellular tumor antigen p53 (Homo sapiens) (P04637 whole entry, looked up): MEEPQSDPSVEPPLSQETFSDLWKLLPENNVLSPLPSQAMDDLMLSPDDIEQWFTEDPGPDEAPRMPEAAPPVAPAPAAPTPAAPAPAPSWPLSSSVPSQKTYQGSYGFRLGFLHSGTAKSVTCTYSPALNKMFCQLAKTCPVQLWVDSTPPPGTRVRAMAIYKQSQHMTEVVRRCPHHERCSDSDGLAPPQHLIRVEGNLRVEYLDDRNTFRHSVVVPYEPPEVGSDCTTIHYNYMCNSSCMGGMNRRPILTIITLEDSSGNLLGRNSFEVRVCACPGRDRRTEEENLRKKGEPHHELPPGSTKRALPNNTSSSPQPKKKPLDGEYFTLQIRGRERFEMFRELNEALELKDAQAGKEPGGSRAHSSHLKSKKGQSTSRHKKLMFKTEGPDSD
Outline: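 Multiplexed reporter mRNA assay in human HepG2 liver cells; cis-regulated units report endogenous factor activity. Values come from bidirectional curve fitting against DMSO negative control after 24 h treatment.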

[7] = BSK_3C_TissueFactor: BioMAP Diversity Plus: 3C Assay for Tissue Factor Biomarker Activity (AID 2282997); settings: BioMAP 3C HUVEC, tissue factor biomarker readout; actives raise or lower the signal
Outline: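 Values derive from bidirectional curve fitting against DMSO of Tissue Factor ELISA signals, taken 24 h after dosing primary human umbilical vein endothelial cells.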

[8] = BSK_3C_uPAR: BioMAP Diversity Plus: 3C Assay for Urokinase-type plasminogen activator receptor (uPAR) Biomarker Activity (AID 2282998); settings: BioMAP 3C HUVEC, uPAR biomarker ELISA; actives raise or lower the signal
Outline: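 In this endothelial cell-based assay, human umbilical vein primary cells were treated with chemicals and harvested at 24 h. uPAR was quantified using ELISA, with gains or losses fitted relative to DMSO controls.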

[9] = BSK_3C_VCAM1: BioMAP Diversity Plus: 3C Assay for Vascular cell adhesion molecule 1 (VCAM1) Biomarker Activity (AID 2282999); settings: BioMAP 3C HUVEC, VCAM1 ELISA, cytokine-stimulated; actives raise or lower the signal
Outline: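 Human umbilical vein endothelial cells were dosed with compound for 24 h, after which cell-surface VCAM-1 was quantified by ELISA. Bidirectional curve fitting used DMSO as negative control and activity baseline.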

[10] = BSK_4H_Eotaxin3: BioMAP Diversity Plus: 4H Assay for Eotaxin 3 Biomarker Activity (AID 2283000); settings: primary human endothelial cells (HUVEC); actives raise or lower the signal;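 for outcome: CCL26 protein level quantified by ELISA in parallel with SRB cytotoxicity check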
Outline: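 Endothelial primary cells (human umbilical vein) exposed to compound for 24 h. ELISA detection of Eotaxin-3.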

[11] = read-out: Intercellular Adhesion Molecule 1 (ICAM1), ICAM1 (gene 3383); experiment: BSK_3C_ICAM1: BioMAP Diversity Plus: 3C Assay for Intercellular Adhesion Molecule 1 (ICAM1) Biomarker Activity (AID 2283003); settings: primary human endothelial cells (HUVEC); actives raise or lower the signal
Outline: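 HUVEC primary cells stimulated under 3C conditions; ICAM1 measured by ELISA 24 h after compound dosing. Curves fitted bidirectionally against the DMSO baseline. Overt cytotoxicity checked by SRB staining of parallel cultures.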

[12] = target: human Retinoic Acid Receptor beta (RARb), RARB (gene 5915) (UniProt P10826); experiment: ATG_RARb_TRANS: Attagene TRANS-FACTORIAL HepG2 Assay for human Retinoic Acid Receptor beta (AID 2283004; active = hit-call score of the fitted dose curve at least 0.9, where 1 is the maximum)
Sequence of human Retinoic Acid Receptor beta (RARb), RARB (gene 5915) (P10826 whole entry, looked up, the tested form may be a part): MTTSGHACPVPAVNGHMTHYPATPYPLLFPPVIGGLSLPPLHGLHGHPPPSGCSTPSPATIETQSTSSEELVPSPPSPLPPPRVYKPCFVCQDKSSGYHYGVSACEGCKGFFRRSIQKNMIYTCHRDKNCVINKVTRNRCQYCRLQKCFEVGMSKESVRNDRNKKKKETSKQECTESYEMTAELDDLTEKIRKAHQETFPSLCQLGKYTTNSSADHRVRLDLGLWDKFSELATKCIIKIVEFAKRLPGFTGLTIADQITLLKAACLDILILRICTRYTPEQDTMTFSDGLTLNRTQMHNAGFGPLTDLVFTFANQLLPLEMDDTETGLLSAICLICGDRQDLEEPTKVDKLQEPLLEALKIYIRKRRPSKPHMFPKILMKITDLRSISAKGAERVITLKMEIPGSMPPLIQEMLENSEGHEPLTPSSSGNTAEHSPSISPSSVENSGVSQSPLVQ
Outline: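 HepG2, transient MRTU transfection, NR–Gal4 chimera, 24 h treatment; RT-PCR plus CE fluorescence detection of reporter mRNA; gain of signal vs DMSO.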

[13] = BSK_3C_Proliferation: Cell Proliferation Assessment in the BioMAP Diversity Plus: 3C Assay (AID 2283006); settings: primary human endothelial cells (HUVEC);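 for AC50: potency may reflect either rise or fall in cell number versus DMSO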
Outline: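 Subconfluent HUVEC (3C system) cultured with chemical; relative cell number read at 48 h by sulforhodamine B total-protein staining (0.1% SRB after 10% TCA fixation, 560 nm). Bidirectional fit relative to DMSO.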

[14] = target: Peroxisome proliferator-activated receptor gamma (Homo sapiens) (UniProt P37231); experiment: ATG_PPARg_TRANS: Attagene TRANS-FACTORIAL HepG2 Assay for human Peroxisome Proliferator-activated Receptor-gamma (PPARg) (AID 2283007; active = hit-call score of the fitted dose curve at least 0.9, where 1 is the maximum)
Sequence of Peroxisome proliferator-activated receptor gamma (Homo sapiens) (P37231 whole entry, looked up, the tested form may be a part): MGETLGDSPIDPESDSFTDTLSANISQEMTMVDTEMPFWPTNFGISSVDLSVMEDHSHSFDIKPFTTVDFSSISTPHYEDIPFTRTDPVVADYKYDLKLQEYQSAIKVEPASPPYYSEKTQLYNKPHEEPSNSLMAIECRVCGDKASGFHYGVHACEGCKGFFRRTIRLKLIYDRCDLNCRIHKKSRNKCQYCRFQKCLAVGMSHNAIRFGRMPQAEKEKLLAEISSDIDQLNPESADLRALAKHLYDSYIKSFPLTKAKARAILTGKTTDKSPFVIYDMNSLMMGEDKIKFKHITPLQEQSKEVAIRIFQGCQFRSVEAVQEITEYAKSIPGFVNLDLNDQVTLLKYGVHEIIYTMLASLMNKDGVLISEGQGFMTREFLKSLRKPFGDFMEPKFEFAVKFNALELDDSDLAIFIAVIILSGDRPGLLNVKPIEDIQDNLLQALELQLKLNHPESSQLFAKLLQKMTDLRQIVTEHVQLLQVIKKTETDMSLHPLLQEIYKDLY
Outline: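 HepG2 cells are transiently transfected with GAL4-UAS reporter units driven by chimeric NR-Gal4 fusions and dosed for 24 h. Reporter mRNA is quantified by RT-PCR, 6-FAM labelling, HpaI digestion and capillary electrophoresis. Induction is scored against DMSO.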

[15] = target: human Retinoic Acid Receptor gamma (RARg), RARG (gene 5916) (UniProt P13631); experiment: ATG_RARg_TRANS: Attagene TRANS-FACTORIAL HepG2 Assay for human Retinoic Acid Receptor gamma (RARg) (AID 2283009; active = hit-call score of the fitted dose curve at least 0.9, where 1 is the maximum)
Sequence of human Retinoic Acid Receptor gamma (RARg), RARG (gene 5916) (P13631 whole entry, looked up, the tested form may be a part): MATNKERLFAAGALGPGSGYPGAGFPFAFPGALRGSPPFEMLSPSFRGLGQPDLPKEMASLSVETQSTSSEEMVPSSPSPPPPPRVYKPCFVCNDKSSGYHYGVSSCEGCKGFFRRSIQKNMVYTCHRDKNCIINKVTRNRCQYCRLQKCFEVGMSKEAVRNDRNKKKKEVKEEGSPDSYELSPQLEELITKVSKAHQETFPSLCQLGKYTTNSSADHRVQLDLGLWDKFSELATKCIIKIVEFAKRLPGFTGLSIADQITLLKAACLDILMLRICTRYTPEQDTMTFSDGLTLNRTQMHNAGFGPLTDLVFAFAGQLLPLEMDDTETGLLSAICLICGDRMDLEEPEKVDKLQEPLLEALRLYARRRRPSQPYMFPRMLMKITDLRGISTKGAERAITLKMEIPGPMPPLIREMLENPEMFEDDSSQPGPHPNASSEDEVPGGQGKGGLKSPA
Outline: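 HepG2 transiently transfected with GAL4-UAS reporter units and chimeric NR-Gal4 constructs; 24 h compound exposure. Reporter mRNA quantified by RT-PCR, FAM labeling, HpaI digestion and capillary electrophoresis; gain-of-signal versus DMSO.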

[16] = target: Retinoic acid receptor alpha (Homo sapiens) (UniProt P10276); experiment: ATG_RARa_TRANS: Attagene TRANS-FACTORIAL HepG2 Assay for human Retinoic Acid Receptor alpha (RARa) (AID 2283005; active = hit-call score of the fitted dose curve at least 0.9, where 1 is the maximum)
Sequence of Retinoic acid receptor alpha (Homo sapiens) (P10276 whole entry, looked up, the tested form may be a part): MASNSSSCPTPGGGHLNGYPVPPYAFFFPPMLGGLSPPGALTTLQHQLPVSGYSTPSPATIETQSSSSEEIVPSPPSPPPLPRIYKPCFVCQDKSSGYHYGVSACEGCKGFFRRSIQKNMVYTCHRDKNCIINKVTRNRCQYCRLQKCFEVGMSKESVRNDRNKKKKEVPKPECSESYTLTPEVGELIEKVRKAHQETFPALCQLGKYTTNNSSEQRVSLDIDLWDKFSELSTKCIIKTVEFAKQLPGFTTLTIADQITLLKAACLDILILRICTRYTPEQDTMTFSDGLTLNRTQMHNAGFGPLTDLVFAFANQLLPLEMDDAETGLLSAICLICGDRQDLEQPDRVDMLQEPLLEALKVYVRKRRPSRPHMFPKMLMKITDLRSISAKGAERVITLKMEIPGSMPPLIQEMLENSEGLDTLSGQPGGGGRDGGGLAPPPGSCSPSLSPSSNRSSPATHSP
Outline: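 HepG2 cells transiently transfected with multiple reporter units expressing chimeric RARα-GAL4 fusion, with GAL4-UAS-driven reporters. After 24 h compound exposure, reporter mRNA induction quantified by RT-PCR and capillary electrophoresis with fluorescent labeling; gain-of-signal fitted relative to DMSO control.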

[17] = target: Nuclear receptor subfamily 1 group I member 2 (Homo sapiens) (UniProt O75469); experiment: ATG_PXR_TRANS: Attagene TRANS-FACTORIAL HepG2 Assay for human Pregnane X Receptor (PXR) (AID 2283008; active = hit-call score of the fitted dose curve at least 0.9, where 1 is the maximum)
Sequence of Nuclear receptor subfamily 1 group I member 2 (Homo sapiens) (O75469 whole entry, looked up, the tested form may be a part): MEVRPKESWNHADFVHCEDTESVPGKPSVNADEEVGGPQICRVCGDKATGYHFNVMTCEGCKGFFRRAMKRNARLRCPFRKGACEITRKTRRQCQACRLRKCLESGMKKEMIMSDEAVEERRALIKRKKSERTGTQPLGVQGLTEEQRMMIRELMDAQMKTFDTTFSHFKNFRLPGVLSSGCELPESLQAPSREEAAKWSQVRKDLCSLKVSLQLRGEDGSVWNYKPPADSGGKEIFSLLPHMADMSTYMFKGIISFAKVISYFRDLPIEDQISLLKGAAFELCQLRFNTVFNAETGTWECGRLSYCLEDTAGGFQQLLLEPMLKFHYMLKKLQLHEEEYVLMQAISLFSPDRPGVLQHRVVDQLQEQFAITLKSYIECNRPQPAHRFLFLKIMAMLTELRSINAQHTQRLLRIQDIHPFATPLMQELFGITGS
Outline: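 Measures mRNA induction of a GAL4-UAS-driven reporter in human HepG2 cells transiently expressing PXR fused to Gal4, following 24 h treatment. DMSO served as negative control and baseline.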

[18] = target: human RAR-related Orphan Receptor beta (RORb), RORB (gene 6096) (UniProt Q92753); experiment: ATG_RORb_TRANS: Attagene TRANS-FACTORIAL HepG2 Assay for human RAR-related Orphan Receptor beta (RORb) (AID 2283010; active = hit-call score of the fitted dose curve at least 0.9, where 1 is the maximum)
Sequence of human RAR-related Orphan Receptor beta (RORb), RORB (gene 6096) (Q92753 whole entry, looked up, the tested form may be a part): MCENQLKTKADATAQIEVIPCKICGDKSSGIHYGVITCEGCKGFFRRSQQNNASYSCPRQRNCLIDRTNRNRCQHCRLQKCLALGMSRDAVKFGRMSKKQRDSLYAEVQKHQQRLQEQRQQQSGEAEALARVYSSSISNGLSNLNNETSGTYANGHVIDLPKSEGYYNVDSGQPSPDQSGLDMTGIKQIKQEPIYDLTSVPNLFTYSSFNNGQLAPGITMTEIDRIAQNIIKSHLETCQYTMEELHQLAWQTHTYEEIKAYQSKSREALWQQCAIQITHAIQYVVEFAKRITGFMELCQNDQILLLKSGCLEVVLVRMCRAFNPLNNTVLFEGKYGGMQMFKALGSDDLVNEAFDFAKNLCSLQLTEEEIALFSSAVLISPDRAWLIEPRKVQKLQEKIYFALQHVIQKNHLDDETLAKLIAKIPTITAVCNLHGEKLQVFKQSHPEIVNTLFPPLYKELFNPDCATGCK
Outline: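 HepG2 cells transiently transfected with GAL4-UAS reporter units expressing chimeric NR-Gal4 protein; reporter mRNA measured 24 h after dosing by RT-PCR, 6-FAM labelling and capillary electrophoresis. Gain-of-signal fitted relative to DMSO baseline.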

[19] = target: human Peroxisome Proliferator-activated Receptor delta (PPARd), PPARD (gene 5467) (UniProt Q03181); experiment: ATG_PPARd_TRANS: Attagene TRANS-FACTORIAL HepG2 Assay for human Peroxisome Proliferator-activated Receptor delta (PPARd) (AID 2283002; active = hit-call score of the fitted dose curve at least 0.9, where 1 is the maximum)
Sequence of human Peroxisome Proliferator-activated Receptor delta (PPARd), PPARD (gene 5467) (Q03181 whole entry, looked up, the tested form may be a part): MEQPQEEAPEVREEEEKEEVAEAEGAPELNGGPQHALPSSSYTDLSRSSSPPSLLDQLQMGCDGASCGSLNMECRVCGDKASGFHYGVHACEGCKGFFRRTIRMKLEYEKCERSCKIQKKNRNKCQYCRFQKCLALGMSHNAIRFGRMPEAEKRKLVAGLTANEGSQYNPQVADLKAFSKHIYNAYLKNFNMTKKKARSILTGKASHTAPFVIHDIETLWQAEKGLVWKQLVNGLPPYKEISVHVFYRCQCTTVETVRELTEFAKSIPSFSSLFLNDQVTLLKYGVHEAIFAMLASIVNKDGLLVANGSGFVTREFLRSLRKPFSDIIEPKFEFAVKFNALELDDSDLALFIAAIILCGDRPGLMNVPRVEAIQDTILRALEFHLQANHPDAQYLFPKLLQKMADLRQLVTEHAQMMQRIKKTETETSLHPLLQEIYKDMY
Outline: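 Measured quantity: GAL4-UAS reporter transcript induction in HepG2 after 24 h chemical dosing, with NR-Gal4 chimeras supplied by transient transfection. Detection by RT-PCR and capillary electrophoresis; upward fit against DMSO.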

[20] = target: human Peroxisome Proliferator-activated Receptor alpha (PPARa), PPARA (gene 5465) (UniProt Q07869); experiment: ATG_PPARa_TRANS: Attagene TRANS-FACTORIAL HepG2 Assay for human Peroxisome Proliferator-activated Receptor alpha (PPARa) (AID 2283001; active = hit-call score of the fitted dose curve at least 0.9, where 1 is the maximum)
Sequence of human Peroxisome Proliferator-activated Receptor alpha (PPARa), PPARA (gene 5465) (Q07869 whole entry, looked up, the tested form may be a part): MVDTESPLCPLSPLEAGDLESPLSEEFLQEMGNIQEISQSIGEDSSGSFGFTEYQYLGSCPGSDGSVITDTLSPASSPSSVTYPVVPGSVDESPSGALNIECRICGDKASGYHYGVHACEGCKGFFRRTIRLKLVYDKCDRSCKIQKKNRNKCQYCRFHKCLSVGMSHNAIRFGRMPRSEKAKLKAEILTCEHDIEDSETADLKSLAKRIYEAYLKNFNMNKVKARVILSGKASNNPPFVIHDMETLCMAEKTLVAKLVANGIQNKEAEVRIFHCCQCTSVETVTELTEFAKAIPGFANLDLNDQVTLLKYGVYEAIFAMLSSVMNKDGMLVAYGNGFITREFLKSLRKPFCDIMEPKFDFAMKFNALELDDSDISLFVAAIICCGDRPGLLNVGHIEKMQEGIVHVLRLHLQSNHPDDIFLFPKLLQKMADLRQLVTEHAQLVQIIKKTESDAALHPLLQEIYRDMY
Outline: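 Gain-of-signal endpoint: reporter mRNA induction relative to DMSO, detected by fluorescent RT-PCR and capillary electrophoresis. HepG2 cells transiently carried GAL4-UAS-driven reporter units plus NR-Gal4 fusion; exposure lasted 24 h.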

CN1COCN(Cc2cnc(Cl)s2)C1=N[N+](=O)[O-]
outcome [1]: inactive | outcome [2]: inactive | outcome [3]: inactive | outcome [4]: inactive | outcome [5]: inactive | outcome [6]: inactive | outcome [7]: inactive | outcome [8]: inactive | outcome [9]: inactive | outcome [10]: inactive | outcome [11]: inactive | outcome [12]: inactive | outcome [13]: inactive | outcome [14]: inactive | outcome [15]: inactive

C#CC(C)(C)NC(=O)c1cc(Cl)cc(Cl)c1
outcome [1]: inactive | outcome [2]: inactive | outcome [3]: inactive | AC50 [4]: 22 µM (active) | AC50 [5]: 30.6 µM (active) | outcome [6]: inactive | outcome [7]: inactive | outcome [8]: inactive | outcome [9]: inactive | outcome [10]: inactive | outcome [11]: inactive | outcome [16]: inactive | outcome [13]: inactive | AC50 [17]: 30.9 µM (active) | outcome [18]: inactive

CCCCSP(=O)(SCCCC)SCCCC
outcome [1]: inactive | AC50 [2]: 83.2 µM (active) | AC50 [4]: 18.3 µM (active) | AC50 [5]: 11.8 µM (active) | outcome [6]: inactive | outcome [7]: inactive | AC50 [8]: 28.7 µM (active) | outcome [9]: inactive | outcome [10]: inactive | outcome [19]: inactive | outcome [11]: inactive | outcome [12]: inactive | AC50 [13]: 29.5 µM (active) | AC50 [14]: 30.5 µM (active) | outcome [17]: inactive | outcome [15]: inactive

CC(Oc1cccc(Cl)c1)C(=O)O (stereo unspecified)
outcome [1]: inactive | outcome [2]: inactive | outcome [4]: inactive | outcome [5]: inactive | outcome [6]: inactive | outcome [7]: inactive | outcome [8]: inactive | outcome [9]: inactive | outcome [10]: inactive | outcome [20]: inactive | outcome [19]: inactive | outcome [11]: inactive | outcome [16]: inactive | outcome [13]: inactive | outcome [14]: inactive | outcome [17]: inactive | outcome [15]: inactive

COP(=O)(OC)SCn1c(=O)oc2cc(Cl)cnc21
outcome [1]: inactive | outcome [2]: inactive | outcome [3]: inactive | AC50 [4]: 8.25 µM (active) | outcome [5]: inactive | outcome [6]: inactive | outcome [7]: inactive | outcome [8]: inactive | outcome [9]: inactive | AC50 [10]: 36.9 µM (active) | outcome [11]: inactive | outcome [13]: inactive | AC50 [14]: 14.7 µM (active) | outcome [17]: inactive | outcome [18]: inactive

S=C1NCCN1
outcome [1]: inactive | outcome [2]: inactive | outcome [3]: inactive | outcome [4]: inactive | outcome [5]: inactive | outcome [6]: inactive | outcome [7]: inactive | outcome [8]: inactive | outcome [9]: inactive | outcome [10]: inactive | outcome [11]: inactive | outcome [12]: inactive | outcome [13]: inactive | outcome [14]: inactive | outcome [17]: inactive

CCNc1nc(Cl)nc(NC(C)(C)C#N)n1
outcome [1]: inactive | outcome [2]: inactive | outcome [4]: inactive | outcome [5]: inactive | outcome [6]: inactive | outcome [7]: inactive | outcome [8]: inactive | outcome [9]: inactive | outcome [10]: inactive | outcome [19]: inactive | outcome [11]: inactive | outcome [13]: inactive | outcome [14]: inactive
